# Hits are enriched below; roughly 5.9% of the tested compounds scored in any of these assays.
# Gal4-VP16 FLuc = inhibits Gal4-VP16 luciferase reporter, ROR gamma counter-screen; Drosophila S2 Gal4-VP16 UAS-luciferase, luminescence, 20 h; Potency, µM (top dose mostly 53.6 µM), for inactives: top-dose activity, negative = inhibition, hits mostly inhibitors; 3.5% of 310,000 active; AID 2546;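 further: Gal4-VP16 expression switched on by copper sulfate through the metallothionein promoter; on the % scale 0 is the no-effect control and ±100 the full control effect; nearly all actives have a fitted effect of over 50% in size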
# GLP1R ag = GLP-1 receptor (human) agonism. AID 624172. Potency, µM (series often up to 45.6 µM), for inactives: top-dose activation, most hits filed as activators. HEK293 GLP-1R CRE-luciferase, luminescence, 4-6 h; cells express a hypersensitive GLP-1R form. P43220. 0.007% of 380,000 active; further: % of control where 0% means no effect
# GLP-1R inv ag = acts as inverse agonist at human GLP-1 receptor; 1.6% of 410,000 active; HEK293 GLP-1R CRE-luciferase, luminescence, 24 h; GLP-1R form is constitutively active; Potency, µM (series often up to 38.3 µM), without a hit: top-dose activity change, negative = inhibition, hits mostly inhibitors; further: on the % scale 0 is the no-effect control and ±100 the full control effect; nearly all actives have a fitted effect of over 55% in size
#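 Luminescence readout: a drop in cAMP-driven luciferase signal flags inverse agonism at a constitutively active GLP-1R stably expressed in HEK293. Compound exposure lasted 24 hr at 37 deg C, 5% CO2.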
# RORg inh = ROR gamma (mouse) transcription inhibition; Drosophila S2 Gal4-RORgamma UAS-luciferase reporter, 20 h; Potency, µM (highest dose often 53.6 µM), inactives show at the highest dose activity change, negative = inhibition, most hits filed as inhibitors; AID 2551; P51450; 5.4% of 310,000 active; further: on the % scale 0 is the no-effect control and ±100 the full control effect; nearly all actives have a fitted effect of over 60% in size
# Target sequence (P51450 whole entry, looked up, the tested form may be a part): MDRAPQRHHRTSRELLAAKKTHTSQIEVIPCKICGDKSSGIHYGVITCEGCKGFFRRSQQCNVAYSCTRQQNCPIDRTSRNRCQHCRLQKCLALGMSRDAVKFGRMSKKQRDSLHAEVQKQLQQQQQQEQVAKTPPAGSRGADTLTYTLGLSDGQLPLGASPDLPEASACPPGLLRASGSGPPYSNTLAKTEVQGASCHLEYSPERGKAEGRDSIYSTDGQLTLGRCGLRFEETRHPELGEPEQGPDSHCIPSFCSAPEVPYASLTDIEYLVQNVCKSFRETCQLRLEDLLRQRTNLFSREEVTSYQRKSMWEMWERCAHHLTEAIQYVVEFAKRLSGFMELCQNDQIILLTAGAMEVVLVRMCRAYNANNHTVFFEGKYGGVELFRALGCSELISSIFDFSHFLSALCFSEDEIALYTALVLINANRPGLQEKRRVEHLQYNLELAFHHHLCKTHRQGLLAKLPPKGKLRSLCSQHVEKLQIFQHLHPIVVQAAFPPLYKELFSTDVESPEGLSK
#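 A Gal4/UAS one-hybrid system in insect cells: metallothionein-promoter Gal4–ROR gamma fusion plus Photinus luciferase reporter. Copper sulfate 700 uM final, 20 hr ambient incubation, luminescent detection after 10 min with reagent.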
# GLP1R cytotox = cytotoxicity in counter-screen for GLP-1R inverse agonists. HEK293 cAMP-luciferase reporter cells, luminescence, 24 h. 0.13% of 410,000 active. Potency, µM (doses to about 38.3 µM), for the others: at the highest dose activity change, negative = inhibition, hits mostly inhibitors. AID 624418;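 further: loss of luciferase light is scored as toxicity; on the % scale 0 is the no-effect control and ±100 the full control effect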
#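 To flag toxic compounds, the library was rerun on cells for 24 hr at 37 deg C and 5% CO2. Viability-linked luminescence was captured 12 min after adding luciferase detection reagent.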
# * marks the source's active call; other numbers are inactive results; ? = inconclusive; / = not tested or not shown. The call rests on the fitted dose curve; in most records, active means well fitted curve in the direction sought with a large enough effect; inconclusive means small, poorly fitted or top-dose-only effect, or another doubt; inactive means no such curve, though single readings can be large; an effect the other way counts as inactive or inconclusive. Potency means the concentration at half of the fitted maximal effect.
SMILES,Gal4-VP16 FLuc,GLP1R ag,GLP-1R inv ag,RORg inh,GLP1R cytotox
CC(C)C1=NN(C(=O)c2cccnc2)C(O)(C(F)(F)F)C1 (stereo not drawn),?,-12.6%,13.7%,-48.9%,?
Cc1cccc(N=C2NC(=O)/C(=C/c3cccs3)S2)c1,12.6µM*,13.7%,43.7%,?,11.0%
CC(C)c1ccc(/C=C2\NC(=S)N(Cc3cccnc3)C2=O)cc1,-20.5%,4.7%,?,7.94µM*,-10.7%
Cn1c(-c2sccc2OCc2ccccc2)n[nH]c1=S,-7.7%,11.3%,-3.1%,29.5%,-1.7%
CCCC(NC(=O)CCc1c(C)c2cc3c4c(oc3c(C)c2oc1=O)CCCC4)C(=O)O (stereo not drawn),-23.3%,12.7%,19.0%,0.794µM*,0.1%
O=C(Nc1cccc(F)c1)N1CCC2(CC1)CCN(C(=O)c1ccco1)CC2,10.8%,/,/,?,/
COc1ccc(OCCN2CCN(C(=O)c3ccc(OC)cc3)CC2)cc1,-7.9%,5.4%,-7.5%,4.0%,-9.0%
CCCC[n+]1ccn(C2=C([O-])c3ccccc3C(=O)/C2=N\S(=O)(=O)c2ccc(Br)cc2)c1,?,-0.1%,22.7%,-43.2%,-16.8%
O=C(CCCNC(=O)c1ccc(Cl)cc1)Nc1cccc(S(=O)(=O)N2CCCCC2)c1,/,7.2%,?,/,2.8%
Cc1ccnc(NC(=O)c2cc3cc(F)ccc3s2)c1,?,5.3%,?,3.16µM*,11.7%
CC(/C=C/c1ccc2c(c1)OCO2)=N/NC(=O)c1cccnc1,6.31µM*,4.6%,24.5%,3.55µM*,-12.1%
CCCNC(=O)CCC(=O)Nc1ncc(-c2ccc(C)cc2)n1C,5.62µM*,-0.5%,3.9%,3.55µM*,0.6%
COc1cccc(-c2nn(-c3ccccc3)cc2C(=O)Nc2nccs2)c1,17.8µM*,-9.6%,7.08µM*,6.31µM*,-26.5%
CN(C)c1ccc(/C=C(\C#N)c2ccccn2)cc1,7.94µM*,-26.5%,?,7.08µM*,27.4%
CCOc1ccc(CN2C(=O)c3ccccc3Sc3ccc(C(=O)NCCCN4CCOCC4)cc32)cc1,8.2%,-7.4%,12.6µM*,0.7%,?
COc1cccc(-c2c(C(=O)N/N=C/c3ccco3)nnn2-c2nonc2N)c1,-18.4%,-1.3%,35.0%,11.2µM*,-28.6%
CCn1nc(C)c(CCN(C)C(=O)Nc2ccc(C)c(Cl)c2)c1C,/,/,?,/,-7.4%
CC(/C=C/C=C/c1ccccc1)=N/NC(=O)c1ccc2c(c1)OCCO2,8.0%,4.9%,-9.3%,-19.2%,7.8%
Cc1ccc(C(=O)Nc2ccon2)cc1S(=O)(=O)N1CCOCC1,?,-3.5%,0.0%,11.2µM*,-10.2%
CCOC(=O)C1=C(C)NC(C)=C(C(=O)OCC)C1c1cccc([N+](=O)[O-])c1,/,-4.3%,10µM*,/,-11.3%
COc1ccc2c(C)cc(SCC(=O)Nc3nsc(-c4ccccc4C)n3)nc2c1,/,/,13.5%,/,7.5%
CC1=NN(c2ccccc2)C(=O)/C1=C\C=C1\N(C)c2ccccc2C1(C)C,-19.8%,-1.3%,11.2µM*,9.6%,-11.1%
C=CCNC(=S)/N=c1/scc(C)n1C,-0.8%,2.9%,?,?,-3.3%
Cc1c(C(=O)c2ccc(F)cc2)c2ccccn2c1CCc1ccccn1,27.9%,4.0%,10µM*,16.1%,-12.0%
CCC1CCc2sc(C(=O)N(C)CC(=O)Nc3ccc(OC)cc3)cc2C1 (stereo not drawn),/,13.5%,10µM*,/,-5.1%
N#Cc1nc(/C=C/c2ccc(F)cc2)oc1N1CCCCC1,/,/,0.0%,/,2.4%

# Bioassay records deposited in PubChem by National Center for Advancing Translational Sciences (NCATS).
